Giardia FBPA inh-1: blocks Giardia fructose-bisphosphate aldolase activity; A8B2U2; Potency, µM (highest dose often 59.6 µM), for inactives: top-dose activity, negative = inhibition, most hits filed as inhibitors; purified Giardia FBPA; 290,000 tested, 0.71% active; AID 2451; note: potency is the fitted concentration of half-maximal effect; % is set by controls: 0 for no effect and ±100 for the full control effect; nearly all actives have a fitted effect of over 55% in size
Target sequence (A8B2U2 whole entry, looked up): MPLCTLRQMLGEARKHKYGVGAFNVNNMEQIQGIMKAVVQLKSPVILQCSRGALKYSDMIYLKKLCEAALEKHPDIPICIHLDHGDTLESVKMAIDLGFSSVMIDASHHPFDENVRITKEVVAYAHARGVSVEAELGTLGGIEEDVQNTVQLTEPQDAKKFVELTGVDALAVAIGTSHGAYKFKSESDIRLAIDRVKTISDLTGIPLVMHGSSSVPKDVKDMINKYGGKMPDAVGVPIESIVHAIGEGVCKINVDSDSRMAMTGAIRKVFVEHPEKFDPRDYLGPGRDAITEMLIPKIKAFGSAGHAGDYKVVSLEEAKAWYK
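40 nM FBPA preincubated 10 min at RT with compound (up to 57.5 uM final), then substrate plus GAPDH/TPI/NAD/arsenate coupling and diaphorase/resazurin added. Fluorescence read after 20 min at RT, 525/598 nm.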
RE007 growth inh: less growth of the S. pombe RE007 Vpr strain. S. pombe RE007 Vpr strain, BacTiter-Glo ATP luminescence, 24 h. Potency, µM (series often up to 92.2 µM), inactives show at the top dose activity change, negative = less growth, hits mostly inhibitors. 360,000 tested, 0.21% active. AID 651644; active = well fitted falling curve with a large enough effect; inconclusive = small, poorly fitted or top-dose-only effect; inactive = no such curve, though single readings can be large or run the other way; note: potency is the fitted concentration of half-maximal effect; % is set by controls: 0 for no effect and ±100 for the full control effect; nearly all actives have a fitted effect of over 50% in size
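Fission yeast RE007 carrying one integrated HIV-1 vpr copy, seeded at OD 0.01 in PMG+AL medium with 23 nL pinned compound. Grown 24 h at 30 degrees; viability read by BacTiter-Glo luminescence after 5 min.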
Tb PYK inh: blocks Trypanosoma brucei pyruvate kinase; Q57TT1; TbPYK enzyme, Kinase-Glo Plus ATP luminescence, 45 min; Potency, µM (titrated, usually from 76.8 µM), without a hit: at the highest dose activity, negative = inhibition, most hits filed as inhibitors; 410,000 tested, 0.12% active; note: potency is the fitted concentration of half-maximal effect; % is set by controls: 0 for no effect and ±100 for the full control effect; nearly all actives have a fitted effect of over 50% in size
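Screened from lowest to highest concentration, compounds were pinned into TbPYK/substrate mixtures, and ADP (130 uM final) was added. Plates sat at room temperature for 45 min prior to Kinase-Glo Plus detection by luminescence.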
LmPK inh: LmPK (Leishmania mexicana) enzyme inhibition; AID 1721; 290,000 tested, 0.37% active; Q27686; purified LmPK, Kinase-Glo ATP luminescence, 1 h; Potency, µM (top dose mostly 57.5 µM), for inactives: top-dose activity change, negative = inhibition, most hits filed as inhibitors; note: potency is the fitted concentration of half-maximal effect; % is set by controls: 0 for no effect and ±100 for the full control effect
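Kinase-Glo luminescence read after 1 h RT reaction of 0.1 nM LmPK with 0.5 mM PEP and 0.1 mM ADP. Activity scaled between uninhibited and enzyme-free controls.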
CHX counter: affects cycloheximide protein synthesis inhibition readout, counter-screen; cell reporter, cycloheximide protein synthesis inhibition counterscreen; max response, %; 300,000 tested, 12% active; in the data active = max response mostly above about 13%, no sharp cut-off; inactive = mostly below about 14%; note: read at 38.3 µM for the half of the compounds with a filed dose; 0% is about no effect
Shiga inhibitor: blocks Shiga toxin action in Vero cells; 290,000 tested, 9.2% active; Vero cells, Shiga toxin protein synthesis inhibition reporter; inhibition, % at 38.7 µM; AID 2315; in the data active = inhibition mostly above about 28%, no sharp cut-off; inactive = mostly below about 43%; note: 0% is about no effect
Giardia growth: Giardia lamblia growth inhibition; shares compounds with Giardia FBPA inh-1; Giardia lamblia trophozoite growth inhibition; Potency, µM (highest dose often 57.5 µM), for inactives: top-dose activity change, negative = inhibition, hits mostly inhibitors; 1,500 tested, 5% active; AID 2785;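 note: potency is the fitted concentration of half-maximal effect; trophozoites exposed to compound for 48 h at 37 °C; % is set by controls: 0 for no effect and ±100 for the full control effect; nearly all actives have a fitted effect of over 70% in size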
Mammalian tox: mammalian cytotoxicity of Giardia aldolase inhibitor hits; Potency, µM (doses to about 57.5 µM), without a hit: at the highest dose viability change, negative = toxicity, hits mostly inhibitors; mammalian cell viability counter-screen, qHTS; shares compounds with Giardia FBPA inh-1; 1,500 tested, 4% active;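 note: Chinese hamster ovary cells used as mammalian cytotoxicity surrogate; viability measured as cellular ATP by luminescence; potency is the fitted concentration of half-maximal effect; compound exposure lasted 48 h before reading; % is set by controls: 0 for no effect and ±100 for the full control effect; nearly all actives have a fitted effect of over 60% in size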
Giardia FBPA inh-2: confirmation of Giardia fructose-bisphosphate aldolase inhibitors; Potency, µM (highest dose often 57.5 µM), inactives show at the highest dose activity change, negative = inhibition, actives largely listed as inhibitors; purified Giardia aldolase enzyme activity, qHTS; 1,500 tested, 5% active; shares compounds with Giardia FBPA inh-1; note: potency is the fitted concentration of half-maximal effect; % is set by controls: 0 for no effect and ±100 for the full control effect; nearly all actives have a fitted effect of over 45% in size
Rabbit FBPA inh: rabbit FBP aldolase inhibition by Giardia aldolase hits; shares compounds with Giardia FBPA inh-1; Rabbit muscle FBPA enzyme inhibition, selectivity counter-screen; Potency, µM (series often up to 57.5 µM), for inactives: at the highest dose activity, negative = inhibition, actives largely listed as inhibitors; 1,500 tested, 4% active; AID 2794; note: potency is the fitted concentration of half-maximal effect; % is set by controls: 0 for no effect and ±100 for the full control effect; nearly all actives have a fitted effect of over 60% in size
GAPDH counter: counter-screen for Giardia aldolase inhibitors: GAPDH coupling enzyme. shares compounds with Giardia FBPA inh-1. GAPDH coupling enzyme counterscreen, biochemical, qHTS. Potency, µM (series often up to 57.5 µM), inactives show at the top dose activity change, negative = inhibition, hits mostly inhibitors. 1,500 tested, 6% active. AID 2795; note: potency is the fitted concentration of half-maximal effect; % is set by controls: 0 for no effect and ±100 for the full control effect; nearly all actives have a fitted effect of over 55% in size
Starred values were filed as active, the others as inactive; ? = inconclusive; . = no result given; [ ] = remark or other dose. Many of the other results were omitted from the sample, so hits are more common in it than they were. Unless noted, calls come from the whole dose curve; as a rule, active = well fitted curve in the direction sought with a large enough effect; inconclusive = small, poorly fitted or top-dose-only effect, or another doubt; inactive = no such curve, though single readings can be large; an effect the other way counts as inactive or inconclusive.

SMILES	Giardia FBPA inh-1	RE007 growth inh	Tb PYK inh	LmPK inh	CHX counter	Shiga inhibitor	Giardia growth	Mammalian tox	Giardia FBPA inh-2	Rabbit FBPA inh	GAPDH counter
Cc1ccc(C(C)C)cc1OCCn1cncn1	22µM*	20%	8%	-12%	-2	-1	-2%[10.4 µM]	10%	4%	-6%	?
O=C(NC(=S)Nc1ccc(Cl)cn1)c1cc([N+](=O)[O-])ccc1N1CCOCC1	14µM*	23%	1%	-13%	2	-5	15%	18%	3%	-3%	11%
CCCN(C(=O)Cc1c(C(=O)O)n(C)c2ccccc12)c1cccc(C)c1	0%	17%	0%	4%	-4	-6	.	.	.	.	.
CCN1CCN(CCOCCOc2ccccc2)CC1	25µM*	10%	11%	-1%	2	-3	?	0%	4%	0%	14%
CN1CCO/C1=C(\C(Cl)=C(Cl)Cl)[N+](=O)[O-]	18µM*	-20%	6%	-3%	-3	-6	-29%	-9%	-3%	5%	4%
CSc1cccc(NC(C)=O)c1	-1%	5%	3%	-2%	-1	6	.	.	.	.	.
COc1ccc(-n2cnc3cc(NCc4ccccn4)ccc32)cc1	-19%	-17%	-13%	0%	9	43	.	.	.	.	.
CC(=O)/C(=N\Nc1ccc(C)cc1)Sc1nncn1C	3.5µM*	6%	?	-25%	1	6	-5%[38.3 µM]	-1%	-2%	-2%	-21%
Cc1csc2nc(COC(=O)c3cccc(NC(=O)COc4ccccc4Cl)c3)cc(=O)n12	.	.	-12%	.	.	.	.	.	.	.	.
Cc1ccc(CN2C(=O)c3ccccc3Sc3ccc(C(=O)NC4CCCCC4)cc32)cc1	.	.	-11%	.	.	.	.	.	.	.	.
COc1ccc(C(=O)Nc2cc(C)nn2-c2nc3ccccc3[nH]2)c(OC)c1	18µM*	-10%	-1%	15%	20*	20	0%	?	1%	6%	-3%
O=C(/C=C/c1ccco1)Nc1nc(-c2ccccn2)cs1	18µM*	3%	-26%	11%	49*	53*	?	?	-13%	-10%	-7%
O=C(NC(=S)N1CCN(Cc2ccccc2)CC1)c1cccnc1	18µM*	-6%	?	-12%	-2	-14	?	12%	2%	3%	8%
CCOc1ccccc1C(=O)N/N=C/c1c[nH]c2ccccc12	-5%	0%	-1%	-2%[11.5 µM]	17	17	.	.	.	.	.
Cc1ccc(C(=O)Nc2nnc(S(=O)(=O)N3CCOCC3)s2)cc1	18µM*	6%	0%	-4%	1	-3	?	1%	?	?	25µM*
COc1cc(/C=N/NC(=O)c2cc[n+]([O-])cc2)ccc1O	1%	0%	2%	-3%	-5	26	.	.	.	.	.
CN(C)C(=S)NC(=O)c1cccc(Cl)c1	16µM*	5%	-24%	-2%	2	-2	7.1µM*	15%	-5%	10%	-6%
COc1ccc(OC)c(C=NNC(=O)NN=Cc2cc(OC)ccc2OC)c1	.	-15%	0%	.	.	.	.	.	.	.	.
CCn1ncc(C2=NOC(C(=O)Nc3ccc(C)cc3)C2)c1C (configuration not stated)	1%	-14%	4%	11%	1	-15	.	.	.	.	.
